From the supplement of paper PMC11732987, “Enantioselective OTUD7B fragment discovery through chemoproteomics screening and high-throughput optimisation” (Communications Chemistry, 2025)

What was measured:
Assay in all cases: log2 ratio of Biotin-Ahx-Ub-VS probe labelling (fragment/DMSO); higher = less target engagement (more negative = stronger competition), active = hit call of the paper (q ≤ 0.05, log2 ratio ≤ -1)
Conditions in all cases: compound concentration: 200 uM; treatment time: 3 h
USP19 = target: T1, USP19 (UniProt O94966)
T1 sequence (whole entry): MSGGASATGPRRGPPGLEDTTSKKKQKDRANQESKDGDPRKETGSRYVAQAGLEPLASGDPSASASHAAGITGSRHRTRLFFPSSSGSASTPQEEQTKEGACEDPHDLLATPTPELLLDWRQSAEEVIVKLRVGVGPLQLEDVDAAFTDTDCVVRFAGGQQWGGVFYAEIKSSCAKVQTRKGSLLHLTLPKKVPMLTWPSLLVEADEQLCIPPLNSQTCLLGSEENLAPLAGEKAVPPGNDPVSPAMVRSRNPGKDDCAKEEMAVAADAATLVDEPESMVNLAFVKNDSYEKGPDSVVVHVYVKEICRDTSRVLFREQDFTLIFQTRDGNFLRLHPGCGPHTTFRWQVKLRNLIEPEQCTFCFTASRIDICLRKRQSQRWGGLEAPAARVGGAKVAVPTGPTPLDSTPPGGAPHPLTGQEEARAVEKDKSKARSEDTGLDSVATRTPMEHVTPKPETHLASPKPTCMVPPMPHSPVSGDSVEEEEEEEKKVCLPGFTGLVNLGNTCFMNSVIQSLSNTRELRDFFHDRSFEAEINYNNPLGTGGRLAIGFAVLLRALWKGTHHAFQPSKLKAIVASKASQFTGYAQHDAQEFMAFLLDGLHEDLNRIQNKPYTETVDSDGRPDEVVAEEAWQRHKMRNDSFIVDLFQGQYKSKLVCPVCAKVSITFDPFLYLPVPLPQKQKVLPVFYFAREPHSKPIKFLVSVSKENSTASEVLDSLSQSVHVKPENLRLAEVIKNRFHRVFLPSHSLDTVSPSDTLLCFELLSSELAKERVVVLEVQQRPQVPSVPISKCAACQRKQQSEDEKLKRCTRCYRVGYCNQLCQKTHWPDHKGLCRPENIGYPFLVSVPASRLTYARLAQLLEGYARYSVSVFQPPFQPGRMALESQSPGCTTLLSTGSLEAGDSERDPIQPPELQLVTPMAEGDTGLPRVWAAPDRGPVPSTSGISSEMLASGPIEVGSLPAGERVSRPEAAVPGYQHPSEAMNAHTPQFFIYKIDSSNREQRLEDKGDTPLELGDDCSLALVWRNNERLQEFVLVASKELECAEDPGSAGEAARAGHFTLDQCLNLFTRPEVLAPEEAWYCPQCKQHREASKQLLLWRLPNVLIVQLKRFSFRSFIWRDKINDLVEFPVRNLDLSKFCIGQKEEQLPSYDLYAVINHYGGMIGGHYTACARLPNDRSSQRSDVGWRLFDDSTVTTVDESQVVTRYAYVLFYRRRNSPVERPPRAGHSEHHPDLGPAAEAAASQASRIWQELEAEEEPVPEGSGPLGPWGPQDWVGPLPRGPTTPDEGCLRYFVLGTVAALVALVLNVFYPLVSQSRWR
In short: (§1)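 HEK293T lysate in Tris/CHAPS/IGEPAL buffer with protease inhibitors (495 µg per sample) was given fragment at 200 µM or vehicle for 3 h, in triplicate. It then received Biotin-Ahx-Ub-VS at 0.5 µM final for 1 h. Labelled DUBs were NeutrAvidin-enriched, digested with LysC and trypsin, and run by diaPASEF LC-MS/MS. Values are average log2 fragment/vehicle ratios by unpaired t-test on global-median-normalised Spectronaut quantities of proteins with ≥2 unique peptides.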

USP22 = target: T2, USP22 (UniProt Q9UPT9)
T2 sequence (whole entry): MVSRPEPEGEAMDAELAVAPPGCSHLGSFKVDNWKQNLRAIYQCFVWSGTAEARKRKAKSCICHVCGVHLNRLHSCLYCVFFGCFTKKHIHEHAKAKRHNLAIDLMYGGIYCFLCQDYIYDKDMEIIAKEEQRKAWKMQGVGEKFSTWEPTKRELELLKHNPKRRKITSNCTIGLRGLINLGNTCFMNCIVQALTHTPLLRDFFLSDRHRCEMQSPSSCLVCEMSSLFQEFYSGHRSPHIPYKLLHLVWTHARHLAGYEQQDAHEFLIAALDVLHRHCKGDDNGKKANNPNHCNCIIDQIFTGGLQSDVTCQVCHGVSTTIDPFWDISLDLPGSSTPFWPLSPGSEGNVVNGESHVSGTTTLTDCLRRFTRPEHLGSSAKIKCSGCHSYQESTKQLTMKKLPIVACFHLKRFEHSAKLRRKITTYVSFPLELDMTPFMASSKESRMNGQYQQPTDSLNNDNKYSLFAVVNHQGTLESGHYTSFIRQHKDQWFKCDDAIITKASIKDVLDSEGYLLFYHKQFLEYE
In short: as §1

USP24 = USP24 (UniProt Q9UPU5)
In short: as §1

USP25 = target: T3, USP25 (UniProt Q9UHP3)
T3 sequence (whole entry): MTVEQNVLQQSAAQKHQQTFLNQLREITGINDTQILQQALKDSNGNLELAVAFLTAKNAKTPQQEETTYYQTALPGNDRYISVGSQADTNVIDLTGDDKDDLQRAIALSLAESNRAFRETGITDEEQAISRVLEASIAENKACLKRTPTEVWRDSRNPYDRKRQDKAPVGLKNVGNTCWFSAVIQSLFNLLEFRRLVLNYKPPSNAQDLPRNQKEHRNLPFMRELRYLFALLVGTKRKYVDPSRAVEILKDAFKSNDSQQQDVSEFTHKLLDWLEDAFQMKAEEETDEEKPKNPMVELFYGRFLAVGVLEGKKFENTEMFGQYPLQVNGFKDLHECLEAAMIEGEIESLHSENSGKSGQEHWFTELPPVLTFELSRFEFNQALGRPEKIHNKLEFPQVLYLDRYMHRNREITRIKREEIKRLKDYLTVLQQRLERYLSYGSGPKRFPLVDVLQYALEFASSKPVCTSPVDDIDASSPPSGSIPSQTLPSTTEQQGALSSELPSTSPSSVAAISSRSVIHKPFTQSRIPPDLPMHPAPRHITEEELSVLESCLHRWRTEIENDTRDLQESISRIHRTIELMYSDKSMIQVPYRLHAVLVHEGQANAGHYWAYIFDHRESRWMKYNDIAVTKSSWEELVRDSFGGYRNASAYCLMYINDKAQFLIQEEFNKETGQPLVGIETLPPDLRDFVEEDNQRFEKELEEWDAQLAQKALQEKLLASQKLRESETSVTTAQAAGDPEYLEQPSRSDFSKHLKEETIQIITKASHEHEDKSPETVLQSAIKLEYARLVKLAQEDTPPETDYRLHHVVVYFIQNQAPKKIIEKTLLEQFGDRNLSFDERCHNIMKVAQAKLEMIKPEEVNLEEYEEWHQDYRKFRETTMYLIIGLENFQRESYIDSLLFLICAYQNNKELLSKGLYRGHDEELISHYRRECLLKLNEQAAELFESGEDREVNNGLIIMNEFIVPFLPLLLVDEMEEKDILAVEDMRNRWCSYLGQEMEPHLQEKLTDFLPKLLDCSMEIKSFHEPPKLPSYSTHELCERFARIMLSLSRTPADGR
In short: as §1

USP28 = target: T4, USP28 (UniProt Q96RU2)
T4 sequence (whole entry): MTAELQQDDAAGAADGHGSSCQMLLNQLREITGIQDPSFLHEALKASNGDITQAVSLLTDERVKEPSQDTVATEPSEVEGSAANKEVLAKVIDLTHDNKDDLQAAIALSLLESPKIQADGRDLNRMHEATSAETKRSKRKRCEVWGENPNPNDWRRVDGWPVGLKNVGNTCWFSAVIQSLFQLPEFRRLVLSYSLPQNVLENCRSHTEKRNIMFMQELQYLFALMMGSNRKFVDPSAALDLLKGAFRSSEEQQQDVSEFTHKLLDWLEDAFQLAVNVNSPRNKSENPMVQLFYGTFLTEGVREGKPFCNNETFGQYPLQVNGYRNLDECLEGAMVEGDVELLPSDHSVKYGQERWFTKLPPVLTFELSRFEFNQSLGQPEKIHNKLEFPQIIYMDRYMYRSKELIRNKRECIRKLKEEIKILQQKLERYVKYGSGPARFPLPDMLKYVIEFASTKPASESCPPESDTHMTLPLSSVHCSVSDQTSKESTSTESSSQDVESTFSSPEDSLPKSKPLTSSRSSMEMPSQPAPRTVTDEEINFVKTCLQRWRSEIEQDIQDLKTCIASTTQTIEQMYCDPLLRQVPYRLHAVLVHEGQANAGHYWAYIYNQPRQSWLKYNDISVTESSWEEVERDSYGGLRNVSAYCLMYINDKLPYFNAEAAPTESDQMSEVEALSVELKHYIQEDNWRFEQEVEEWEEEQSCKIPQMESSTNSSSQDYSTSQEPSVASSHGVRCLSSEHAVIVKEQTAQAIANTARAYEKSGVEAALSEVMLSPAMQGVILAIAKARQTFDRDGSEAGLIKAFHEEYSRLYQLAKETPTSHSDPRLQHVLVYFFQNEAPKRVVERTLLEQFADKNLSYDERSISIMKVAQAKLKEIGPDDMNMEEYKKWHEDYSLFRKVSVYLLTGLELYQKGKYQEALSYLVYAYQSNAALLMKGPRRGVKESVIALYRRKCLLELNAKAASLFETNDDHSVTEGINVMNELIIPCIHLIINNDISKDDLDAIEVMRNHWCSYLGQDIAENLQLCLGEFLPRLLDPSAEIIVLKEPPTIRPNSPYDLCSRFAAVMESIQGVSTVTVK
In short: as §1

Measured: log2 ratio of Biotin-Ahx-Ub-VS probe labelling

USP24, sequence (Q9UPU5 whole entry): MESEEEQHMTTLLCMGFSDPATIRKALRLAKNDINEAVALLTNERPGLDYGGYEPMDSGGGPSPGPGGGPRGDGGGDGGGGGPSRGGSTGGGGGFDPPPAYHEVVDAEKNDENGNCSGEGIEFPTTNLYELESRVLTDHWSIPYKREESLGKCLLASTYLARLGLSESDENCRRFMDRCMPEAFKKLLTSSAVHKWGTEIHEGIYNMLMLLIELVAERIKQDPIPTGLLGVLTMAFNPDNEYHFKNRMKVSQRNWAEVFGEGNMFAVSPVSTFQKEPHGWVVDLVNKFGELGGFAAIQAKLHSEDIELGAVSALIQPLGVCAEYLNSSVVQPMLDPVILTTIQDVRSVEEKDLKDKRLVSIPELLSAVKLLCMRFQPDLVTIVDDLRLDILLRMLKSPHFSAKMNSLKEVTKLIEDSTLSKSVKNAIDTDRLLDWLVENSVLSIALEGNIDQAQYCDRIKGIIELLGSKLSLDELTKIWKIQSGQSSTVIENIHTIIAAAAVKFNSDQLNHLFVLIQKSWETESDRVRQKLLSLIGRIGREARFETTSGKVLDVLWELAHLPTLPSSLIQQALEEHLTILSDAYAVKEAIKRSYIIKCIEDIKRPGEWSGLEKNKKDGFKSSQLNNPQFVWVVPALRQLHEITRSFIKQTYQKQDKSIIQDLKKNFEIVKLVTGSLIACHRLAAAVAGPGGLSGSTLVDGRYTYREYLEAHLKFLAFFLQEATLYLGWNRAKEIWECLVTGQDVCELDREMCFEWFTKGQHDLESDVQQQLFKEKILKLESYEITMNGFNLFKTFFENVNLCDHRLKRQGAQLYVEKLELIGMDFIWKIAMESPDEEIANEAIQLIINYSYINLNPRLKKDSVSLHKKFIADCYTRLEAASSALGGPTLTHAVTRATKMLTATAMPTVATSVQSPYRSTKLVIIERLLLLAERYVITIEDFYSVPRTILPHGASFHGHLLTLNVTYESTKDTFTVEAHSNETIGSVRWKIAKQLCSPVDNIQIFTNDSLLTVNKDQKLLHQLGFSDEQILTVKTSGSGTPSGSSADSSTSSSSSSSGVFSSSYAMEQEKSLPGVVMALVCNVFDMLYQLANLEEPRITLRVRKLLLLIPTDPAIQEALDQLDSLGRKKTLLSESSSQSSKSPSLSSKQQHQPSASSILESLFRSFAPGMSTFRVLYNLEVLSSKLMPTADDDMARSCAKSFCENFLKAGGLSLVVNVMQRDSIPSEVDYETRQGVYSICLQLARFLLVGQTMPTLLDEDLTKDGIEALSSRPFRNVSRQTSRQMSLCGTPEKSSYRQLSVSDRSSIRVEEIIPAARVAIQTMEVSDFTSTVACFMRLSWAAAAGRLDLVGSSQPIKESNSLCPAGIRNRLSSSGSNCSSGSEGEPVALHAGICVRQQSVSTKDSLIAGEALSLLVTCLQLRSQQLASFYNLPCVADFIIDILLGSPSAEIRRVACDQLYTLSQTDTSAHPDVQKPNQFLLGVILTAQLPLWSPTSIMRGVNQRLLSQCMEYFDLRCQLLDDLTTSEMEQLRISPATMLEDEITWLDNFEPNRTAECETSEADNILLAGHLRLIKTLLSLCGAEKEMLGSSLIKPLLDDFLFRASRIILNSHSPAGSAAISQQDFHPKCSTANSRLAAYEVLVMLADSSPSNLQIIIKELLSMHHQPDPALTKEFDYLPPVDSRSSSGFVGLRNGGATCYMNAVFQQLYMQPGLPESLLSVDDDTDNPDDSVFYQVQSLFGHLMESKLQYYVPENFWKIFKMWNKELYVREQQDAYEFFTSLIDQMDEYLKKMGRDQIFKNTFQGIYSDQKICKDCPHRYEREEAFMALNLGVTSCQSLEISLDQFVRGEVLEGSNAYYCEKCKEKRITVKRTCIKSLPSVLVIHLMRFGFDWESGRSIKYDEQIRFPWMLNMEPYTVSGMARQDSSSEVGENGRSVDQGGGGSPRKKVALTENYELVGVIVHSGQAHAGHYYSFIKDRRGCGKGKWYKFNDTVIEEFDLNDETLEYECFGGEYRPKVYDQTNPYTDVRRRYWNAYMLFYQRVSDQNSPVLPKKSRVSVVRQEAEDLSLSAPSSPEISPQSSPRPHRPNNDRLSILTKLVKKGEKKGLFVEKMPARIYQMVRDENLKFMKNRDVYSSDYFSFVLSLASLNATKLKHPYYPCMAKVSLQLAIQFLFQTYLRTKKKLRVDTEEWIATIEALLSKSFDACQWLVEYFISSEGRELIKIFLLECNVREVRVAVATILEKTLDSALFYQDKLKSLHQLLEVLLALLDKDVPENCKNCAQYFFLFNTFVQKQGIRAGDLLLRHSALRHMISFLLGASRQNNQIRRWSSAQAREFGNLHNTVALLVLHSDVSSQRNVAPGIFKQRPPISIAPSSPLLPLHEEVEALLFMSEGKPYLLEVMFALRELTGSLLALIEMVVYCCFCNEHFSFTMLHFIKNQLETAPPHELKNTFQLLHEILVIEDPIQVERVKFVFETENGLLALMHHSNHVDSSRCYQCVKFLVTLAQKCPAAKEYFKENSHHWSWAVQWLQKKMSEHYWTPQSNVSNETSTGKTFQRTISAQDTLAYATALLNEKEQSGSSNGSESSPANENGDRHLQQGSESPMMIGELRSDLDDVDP

O=C(CCl)NCCC1COCCO1 (stereo not given)
inactive: USP19 -0.207 | USP22 0.193 | USP24 -0.21 | USP25 -0.158 | USP28 -0.225
